The source of these data is the OligoGym collection.

One experiment deals with CBR1. The experiment is described as follows: pooled miR-30 sensor sort-seq; sequence = guide strand. The settings on record: shRNA.
The target of a further experiment is CBL. Described as above. The following applies: shRNA.
Further: reference of the scale not given here.

TTCTGTGCACACATCTCGGGTA yielded a sensor-assay potency score (higher = more potent) with CBR1 of 0.677.
In turn, TTATTGTGAGGGATTGTCTGGA had a sensor-assay potency score (higher = more potent) in the experiment with CBL of 0.335.
In the experiment with CBR1, TTATTAGAGGGAGTAATTCTGT showed a sensor-assay potency score (higher = more potent) of -0.254.
TTTGGGTTCTGACACAACCGCA: in the experiment with CBL, the sensor-assay potency score (higher = more potent) was -1.29.
Sequence TTGTTTTCATCGTCACTTCAGC had a sensor-assay potency score (higher = more potent) with CBR1 of -0.315.
ATCGTCGATGTCCAGCTGGTGG gave a sensor-assay potency score (higher = more potent) in the experiment with CBR1 of -1.35.
TTTTCATCGTCACTTCAGCTTG: in the experiment with CBR1, the sensor-assay potency score (higher = more potent) was -0.702.
In the experiment with CBR1, TCTGTGCACACATCTCGGGTAC returned a sensor-assay potency score (higher = more potent) of -0.133.
The same measure, in the same setting: under TTCTCTGAAACAAATTGTCCAT stands -0.572.
On the same count and under the same terms, under TTCAGCTTGAATATGAAAGGGT stands 0.264.
For the sequence TTGCTTAGTTTTCTTCATCAAA, the sensor-assay potency score (higher = more potent) with CBL was -1.12.
In turn, TTATACATTGCTTCATACGTAC came in with a sensor-assay potency score (higher = more potent) with CBL of -0.141.
TCATCGTCACTTCAGCTTGAAT came in with a sensor-assay potency score (higher = more potent) with CBR1 of -1.32.
In the case of TAAGAGATCATTTTTTTTCTTA, in the experiment with CBR1, the sensor-assay potency score (higher = more potent) amounted to 0.534.
Same read-out and setting: under AATTCTGTGCACACATCTCGGG stands -0.452.
Take ATCTTGACAAGATAGTACGGAG: in the experiment with CBL, the sensor-assay potency score (higher = more potent) was -1.09.
As to TTTCACTTCGTCATACGTCAAA, the sensor-assay potency score (higher = more potent) with CBL was -0.674.
Turning to TACAGCTATCAATCTGCTGGTC, the sensor-assay potency score (higher = more potent) with CBL was -0.313.
In the case of TCACCATCCAGAGACAACCAGC, the sensor-assay potency score (higher = more potent) with CBL is -1.24.
TTTATTGTGAGGGATTGTCTGG displayed a sensor-assay potency score (higher = more potent) with CBL of -0.649.
In the case of TTTGTGAATGAATTTCTGGAGC, in the experiment with CBL, the sensor-assay potency score (higher = more potent) is -0.665.
TCTCTGAAACAAATTGTCCATG had a sensor-assay potency score (higher = more potent) with CBR1 of -1.29.
With TTGGGTTCTGACACAACCGCAC, the sensor-assay potency score (higher = more potent) in the experiment with CBL was 0.227.
TTCAGAGTTGATTCTCCGCGGG: the sensor-assay potency score (higher = more potent) with CBL is -0.689.
TATTAGAGGGAGTAATTCTGTG gave a sensor-assay potency score (higher = more potent) with CBR1 of -0.602.
Take TGAGGGAACACATACTCGCTGC: the sensor-assay potency score (higher = more potent) with CBL is -0.456.
In the experiment with CBL, ATGCACTTCATGTAGAGCCTGT came in with a sensor-assay potency score (higher = more potent) of 0.672.
In turn, ATTCTGTGCACACATCTCGGGT displayed a sensor-assay potency score (higher = more potent) in the experiment with CBR1 of -0.951.
In the experiment with CBL, TATCTTGACAAGATAGTACGGA yielded a sensor-assay potency score (higher = more potent) of 0.0663.
In turn, TAATTCTGTGCACACATCTCGG showed a sensor-assay potency score (higher = more potent) with CBR1 of -0.638.
